Test [1] can be described thus: anti-His antibody binders, primary screen, artefact control for SMM control protein annotation, biochemical, small-molecule microarray, 635 nm fluorescence (AID 1128).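 Further: score merges feature fluorescence with signal-to-noise for each printed compound spot.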 Conditions: anti-His Alexa647 antibody binding, higher = more signal.
The subject of test [2] is Human papillomavirus type 1a E7 protein (residues 1-88). Put plainly: HPV1a E7 small-molecule binders, primary screen, biochemical, small-molecule microarray, residues 1-88, 635 nm (AID 1129). The settings on record: small-molecule microarray binding, fluorescence 635 nm; higher = more signal.
The target in test [3] is Focal adhesion kinase 1 (Homo sapiens) (UniProt Q05397). Put plainly: small-molecule microarray binders of FAK, primary screen, biochemical, 635/667 nm fluorescence, BSA, DTT (AID 1130).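 Further: composite of spot emission at 667 nm and signal to noise over triplicate slides.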 The settings on record: PTK2 binding, 635 nm fluorescence, higher = more signal.
Test [4] concerns Fibrinogen (Alexa647-labelled). Briefly: fibrinogen binders on compound microarrays, profiling panel, artefact control for SMM control-protein annotation, biochemical, small-molecule microarray, 635/667 nm fluorescence (AID 1131).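 Further: z-score merges 667 nm fluorescence with per-spot signal-to-noise over triplicate slides.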 Conditions: fibrinogen-A647 binding fluorescence, higher = more signal.
Test [5] has as its target Follistatin (Homo sapiens) (UniProt P19883). Briefly: follistatin binders on small-molecule microarrays, primary screen, biochemical, small-molecule microarray, 635/667 nm fluorescence (AID 1132). Conditions: FST binding, 635 nm fluorescence, higher = more signal.
Test [6] addresses Fibroblast growth factor 2 (Homo sapiens) (UniProt P09038). Put plainly: FGF2 binders on small-molecule microarrays, primary screen, biochemical, small-molecule microarray, 635/667 nm fluorescence (AID 1133). The settings on record: small-molecule microarray binding, FGF2, fluorescence 635/667; higher = more signal.
The nature of test [7]: mitochondrial membrane potential change in A549 cells, profiling panel, cell-based, JC-1 fluorescence, basal, 24 h, 100 nL (AID 1138).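 Further: A549 lung adenocarcinoma cells under basal conditions with no added stimulus; test concentration not given here.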 Conditions: higher = more signal.
The subject of the next test is Lefty1. Briefly: Lefty1 binders on small-molecule microarrays, primary screen, biochemical, small-molecule microarray, 635/667 nm fluorescence (AID 1139). Conditions: small-molecule microarray binding, fluorescence 635/667; higher = more signal.
In test [8] the test system is wheat germ agglutinin (Triticum aestivum), Alexa647-labelled. Briefly: wheat germ agglutinin binders on compound microarrays, profiling panel, artefact control for SMM control-protein annotation, biochemical, small-molecule microarray, 635/667 nm fluorescence (AID 1140).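 Further: score merges 667 nm feature emission with signal to noise over triplicate slides.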 Conditions: WGA-A647 binding, 635 nm fluorescence, higher = more signal.
In test [9] the target is Luciferin 4-monooxygenase (Photinus pyralis) (UniProt P08659). Put plainly: firefly luciferase enzyme inhibitors, primary screen, biochemical, luminescence, purified enzyme, 2006 set (AID 1141).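 Further: cell-free assay with purified firefly luciferase at 100 ng per well in PBS; test concentration not given here.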 Conditions: SteadyGlo luminescence, 30 min, higher = more signal, called active from +8 up or from −8 down.
In test [10] the test system is Wnt5a (protein binding on small-molecule microarray). Briefly: Wnt5a binders on small-molecule microarray, primary screen, biophysical, 635/667 nm fluorescence (AID 1142).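 Further: fluorescence read at 667 nm with signal to noise per printed feature.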 The settings on record: 635 nm fluorescence, higher = more signal.
Test [11] can be described thus: cell viability in Huh7 cells, primary screen, cytotoxicity control for HCV replication inhibitor project, CellTiter-Glo luminescence, basal, 48 h (AID 1143).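 Further: Huh7 hepatoma cells carrying a hepatitis C replication reporter with no stimulus; test concentration not given here.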 Conditions: Huh7 HCV replicon, higher = more signal, called active from +8 up or from −8 down. Background: Cellular ATP, detected with luciferase, serves as a proxy for viable cell number.
The nature of test [12]: P. aeruginosa biofilm formation inhibitors, primary screen, PAO1 strain, BacTiter-Glo luminescence, LB-PBS (AID 1144). Conditions: 12 h, higher = more signal.
Test [13] is described as follows: CREB reporter modulators without forskolin, primary screen, cell-based, PC12, CRE-LacZ reporter, unstimulated (AID 1145). The settings on record: no forskolin, luminescence, 4.5 h, higher = more signal, called active from +8 up or from −8 down.
Test [14] can be described thus: CREB reporter modulators under forskolin, primary screen, cell-based, PC12, CRE-LacZ reporter, forskolin-stimulated (AID 1146).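 Further: PC12 cells with 6xCRE LacZ reporter stimulated by forskolin 10 µM; beta-galactosidase reporter signal reflecting CREB driven transcription.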 Conditions: luminescence, 4.5 h, higher = more signal, called active from +8 up or from −8 down.
Test [15] deals with Streptavidin (Streptomyces avidinii) (UniProt P22629). Briefly: streptavidin binders on small-molecule microarray, primary screen, artefact control for SMM compound annotation, biophysical, 635/667 nm fluorescence (AID 1147).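 Further: signal reflects streptavidin binding to arrayed compounds as a control protein.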 The settings on record: streptavidin binding, higher = more signal.
The nature of test [16]: small-molecule binders of probe aInhba, primary screen, biochemical, small-molecule microarray, 635/667 nm fluorescence (AID 1148).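 Further: score merges 667nm spot fluorescence with signal-to-noise for antibody binding to printed compounds.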 The settings on record: higher = more signal.
Test [17] deals with Torsin-1A (Homo sapiens) (UniProt O14656). Put plainly: torsin A binders from cell lysate, primary screen, small-molecule microarray, wild-type, 635/667 nm (AID 1149). The settings on record: COS7 hTOR1A-WT lysate, 635 nm fluorescence, higher = more signal.
The target is the same in test [18]. Briefly: small-molecule binders of mutant TOR1A in lysate, primary screen, cell lysate, small-molecule microarray, COS7 lysate, 635/667 nm fluorescence (AID 1150).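 Further: score pools 667 nm emission and signal to noise measuring lysate protein binding.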 Conditions: COS7 hTOR1A mutant lysate, 635 nm fluorescence, higher = more signal.
The subject of test [19] is Sonic hedgehog protein (Shh). Briefly: small-molecule binders of Shh protein, primary screen, biochemical, small-molecule microarray, 635/667 nm fluorescence (AID 1151).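 Further: Shh protein binding to compounds spotted on small-molecule microarray slides; score combines spot fluorescence intensity with signal-to-noise across triplicate slides.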 Conditions: small-molecule microarray binding, 635 nm fluorescence; higher = more signal.

SMILES strings stand for the structures. Active and inactive are the calls of the source. Unless noted, how the calls were made is not given here.

Follistatin (Homo sapiens), sequence (P19883 whole entry, looked up): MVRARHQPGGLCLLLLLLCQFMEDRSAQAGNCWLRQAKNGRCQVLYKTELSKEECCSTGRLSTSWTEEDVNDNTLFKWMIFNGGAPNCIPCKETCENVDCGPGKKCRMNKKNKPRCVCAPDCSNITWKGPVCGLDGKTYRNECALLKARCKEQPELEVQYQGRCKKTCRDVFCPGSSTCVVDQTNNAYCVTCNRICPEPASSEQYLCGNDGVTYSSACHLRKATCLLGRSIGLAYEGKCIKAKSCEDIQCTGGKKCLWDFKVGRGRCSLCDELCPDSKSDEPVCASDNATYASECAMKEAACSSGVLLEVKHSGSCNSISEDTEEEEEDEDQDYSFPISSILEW
Streptavidin (Streptomyces avidinii), sequence (P22629 whole entry, looked up): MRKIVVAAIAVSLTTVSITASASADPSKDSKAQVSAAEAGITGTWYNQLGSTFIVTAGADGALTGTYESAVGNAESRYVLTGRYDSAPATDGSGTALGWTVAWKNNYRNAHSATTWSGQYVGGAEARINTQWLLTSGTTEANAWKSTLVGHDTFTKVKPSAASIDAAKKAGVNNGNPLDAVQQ
Focal adhesion kinase 1 (Homo sapiens), sequence (Q05397 whole entry, looked up): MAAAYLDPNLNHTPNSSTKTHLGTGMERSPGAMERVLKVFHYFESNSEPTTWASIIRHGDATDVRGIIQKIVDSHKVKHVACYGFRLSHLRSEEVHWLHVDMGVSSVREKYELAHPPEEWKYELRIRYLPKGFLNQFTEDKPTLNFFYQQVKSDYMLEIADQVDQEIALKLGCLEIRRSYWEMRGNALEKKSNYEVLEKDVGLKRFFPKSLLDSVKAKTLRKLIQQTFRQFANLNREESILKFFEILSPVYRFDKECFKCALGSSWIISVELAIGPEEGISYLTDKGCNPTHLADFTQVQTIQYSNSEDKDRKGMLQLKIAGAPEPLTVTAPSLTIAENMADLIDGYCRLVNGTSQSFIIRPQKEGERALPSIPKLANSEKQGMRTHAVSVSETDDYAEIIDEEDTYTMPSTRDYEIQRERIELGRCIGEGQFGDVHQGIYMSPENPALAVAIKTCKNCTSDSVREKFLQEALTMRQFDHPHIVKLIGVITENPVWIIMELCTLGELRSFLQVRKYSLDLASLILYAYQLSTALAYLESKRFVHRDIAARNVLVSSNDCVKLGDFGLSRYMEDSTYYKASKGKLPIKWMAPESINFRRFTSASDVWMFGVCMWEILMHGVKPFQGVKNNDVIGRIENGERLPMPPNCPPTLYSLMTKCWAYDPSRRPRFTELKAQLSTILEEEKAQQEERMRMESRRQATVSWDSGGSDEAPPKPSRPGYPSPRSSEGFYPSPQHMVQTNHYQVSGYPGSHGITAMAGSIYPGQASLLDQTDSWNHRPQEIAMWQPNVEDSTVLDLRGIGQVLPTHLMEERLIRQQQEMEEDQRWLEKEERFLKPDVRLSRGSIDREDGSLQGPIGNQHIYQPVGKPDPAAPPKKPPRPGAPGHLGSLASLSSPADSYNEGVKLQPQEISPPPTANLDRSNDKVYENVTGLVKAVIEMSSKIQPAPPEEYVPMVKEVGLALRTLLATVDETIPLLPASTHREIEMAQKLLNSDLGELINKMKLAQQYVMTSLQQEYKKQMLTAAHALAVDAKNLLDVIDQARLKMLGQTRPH
Torsin-1A (Homo sapiens), sequence (O14656 whole entry, looked up): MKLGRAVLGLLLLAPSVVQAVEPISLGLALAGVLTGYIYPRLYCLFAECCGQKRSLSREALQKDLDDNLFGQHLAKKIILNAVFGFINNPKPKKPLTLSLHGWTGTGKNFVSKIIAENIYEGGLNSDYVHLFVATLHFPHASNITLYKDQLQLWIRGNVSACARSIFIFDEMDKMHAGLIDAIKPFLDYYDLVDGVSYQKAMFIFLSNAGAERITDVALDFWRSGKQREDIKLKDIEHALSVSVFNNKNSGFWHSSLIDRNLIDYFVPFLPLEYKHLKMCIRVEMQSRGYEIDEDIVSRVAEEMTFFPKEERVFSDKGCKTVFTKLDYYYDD
Fibroblast growth factor 2 (Homo sapiens), sequence (P09038 whole entry, looked up): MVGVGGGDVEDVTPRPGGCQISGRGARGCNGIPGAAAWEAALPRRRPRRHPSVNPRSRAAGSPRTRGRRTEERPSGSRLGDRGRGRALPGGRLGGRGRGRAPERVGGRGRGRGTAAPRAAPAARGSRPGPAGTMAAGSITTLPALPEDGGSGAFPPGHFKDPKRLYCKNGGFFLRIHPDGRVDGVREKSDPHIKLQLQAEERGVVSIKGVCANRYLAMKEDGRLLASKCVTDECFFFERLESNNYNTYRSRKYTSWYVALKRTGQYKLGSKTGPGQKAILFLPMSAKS
Luciferin 4-monooxygenase (Photinus pyralis), sequence (P08659 whole entry, looked up): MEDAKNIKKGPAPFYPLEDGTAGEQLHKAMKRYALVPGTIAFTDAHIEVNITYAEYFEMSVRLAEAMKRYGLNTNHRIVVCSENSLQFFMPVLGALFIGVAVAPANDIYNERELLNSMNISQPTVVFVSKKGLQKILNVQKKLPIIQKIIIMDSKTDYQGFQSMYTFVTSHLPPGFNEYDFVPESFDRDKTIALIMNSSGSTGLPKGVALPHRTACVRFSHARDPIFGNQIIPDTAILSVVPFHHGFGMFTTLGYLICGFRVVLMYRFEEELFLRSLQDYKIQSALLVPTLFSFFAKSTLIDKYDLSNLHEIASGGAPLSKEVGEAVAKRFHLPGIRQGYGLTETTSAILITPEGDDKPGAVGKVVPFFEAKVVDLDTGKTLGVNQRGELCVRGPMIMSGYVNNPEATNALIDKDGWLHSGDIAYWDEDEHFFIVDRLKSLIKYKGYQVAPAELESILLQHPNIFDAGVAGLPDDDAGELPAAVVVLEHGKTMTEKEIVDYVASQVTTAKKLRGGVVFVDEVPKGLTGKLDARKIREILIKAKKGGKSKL

As for `C=CCC(OC(C)=O)[C@@H]1[C@@H](N(Cc2cc3ccccc3o2)C(=O)c2cccc3ccccc23)c2cc(OCCCO)ccc2N1C(=O)c1ccc2ccccc2c1` (stereo not given in full), the composite z-score in test [1] is -0.0596; in test [2] it was -0.566; in test [3], 0.11; in test [4] it was -0.262; in [5], 0.65; in [6], 0.133. The composite z-score was 0.203 with Lefty1; -0.0449 in [8]; 0.316 in test [10]; 0.0823 in test [15]; -0.0791 in test [16]; 0.523 with Torsin-1A (Homo sapiens) [17]. Further, the composite z-score in the test with Torsin-1A (Homo sapiens) [18] was 0.132; in test [19], 0.198. The z-score in test [7] was -0.0697; in test [9] it was 0.131 (inactive); in test [11] it was -0.928 (inactive); in [12] it was 0.26 (inactive); in test [13], 3.85 (inactive); in test [14], 0.0746 (inactive).
Consider `COCCOC(=O)N1C(=O)[C@@]2(c3cc(C#CC4=CCCCC4)ccc31)[C@H](c1ccccc1OCCO)N1[C@H](c3ccccc3)[C@H](c3ccccc3)OC(=O)[C@H]1[C@@H]2C(N)=O`, for which the composite z-score in test [1] is 1.48; in test [2], 1.17; in test [3] it was 0.539; in test [4], 0.83; in [5] it was 1.06; in test [6] it was 1.36. In addition, the composite z-score with Lefty1 was 0.91; in test [8] it was -0.0974; in test [10], 0.288; in test [15] it was 0.771; in test [16] it was -0.115; with Torsin-1A (Homo sapiens) [17], 1.21. For the same compound, the composite z-score in the test with Torsin-1A (Homo sapiens) [18] is 0.137; in [19], 1.7. In addition, the z-score in [7] was -1.8; in [9], -1.74 (inactive); in test [11], -6.61 (inactive); in [12] it was -1.73 (inactive); in test [13], -2.37 (inactive); in test [14], -1.6 (inactive).
Regarding `CN(C)CCCNC(=O)[C@@]1(Cc2ccccc2I)c2ccccc2C(=O)N(Cc2ccccc2)[C@H]1c1ccc(CO)cc1`, the composite z-score in test [1] is 1.88; in [2] it was 1.26; in test [3], 0.658; in test [4] it was 0.512; in test [5], 1.28; in [6] it was 1.58. The composite z-score is 0.239 in the test on Lefty1; -0.0325 in test [8]; 0.652 in [10]; -0.203 in test [15]; -0.471 in test [16]; 0.0857 with Torsin-1A (Homo sapiens) [17]. In addition, the composite z-score is 0.325 with Torsin-1A (Homo sapiens) [18] and 1.41 in [19]. Besides, the z-score is 0.893 in test [7]; 0.936 (inactive) in test [9]; -5.58 (inactive) in test [11]; 0.113 (inactive) in [12]; 0.351 (inactive) in test [13]; 2.56 (inactive) in test [14].
Take `Cc1ccc(S[C@]2(C(=O)NCC(F)(F)F)CC(=O)N(C3CCCCC3)[C@@H]2c2ccc(CO)cc2)cc1`: the composite z-score in test [1] is 1.12; in [2], 0.408; in [3], -0.35; in test [4], -0.0988; in [5], -0.16; in test [6] it was -0.257. Further, the composite z-score in the test on Lefty1 was -0.583; in test [8] it was 0.235; in [10] it was 0.0911; in test [15] it was -0.777; in test [16] it was -0.176; with Torsin-1A (Homo sapiens) [17] it was 0.118. The results for the composite z-score (in the test with Torsin-1A (Homo sapiens) [18]; in test [19]) were 1.06 and -0.121, respectively. In addition, the z-score in [7] is 2.02; in test [9] it was -0.0377 (inactive); in test [11], -1.09 (inactive); in test [12], 0.12 (inactive); in test [13] it was -0.529 (inactive); in test [14], -0.147 (inactive).
As for `CN(C)C(=O)[C@]1(Cc2ccccc2CN=[N+]=[N-])N=C(c2ccc(OCCCO)cc2)O[C@@H]1c1ccccc1N=[N+]=[N-]`, the composite z-score in [1] was 0.266; in [2], 1.23; in [3], 0.977; in [4] it was 1.02; in test [5], 1.18; in test [6], -0.0347. Also, the composite z-score in the test with Lefty1 is -0.136; in test [8], 1.12; in test [10], 0.397; in test [15], 1.34; in [16] it was 0.177; with Torsin-1A (Homo sapiens) [17], 0.0095. For the same compound, the composite z-score was 0.25 with Torsin-1A (Homo sapiens) [18] and -0.946 in test [19]. Further, the z-score in test [7] was 0.568; in test [9], -9.41 (active); in test [11], -3.07 (inactive); in test [12] it was -0.406 (inactive); in [13] it was -0.79 (inactive); in test [14], -0.969 (inactive).

The values above are taken from PubChem BioAssay.
